In PubChem BioAssay (NCATS):
Records with an inconclusive call do not appear. Active and inactive are the calls of the source. Unless noted, calls follow the shape of the dose curve; as a rule, active = well fitted curve in the direction sought with a large enough effect; inconclusive = small, poorly fitted or top-dose-only effect, or another doubt; inactive = no such curve, though single readings can be large; an effect the other way counts as inactive or inconclusive.

Columns and labels:
[1] = Confirmation and Secondary Assay for Modulators of Hemoglobin Beta Chain Splicing at IVS2 705 locus (AID 930);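 also: HeLa cells stably expressing the EGFP-705 splicing reporter; GFP fluorescence per well restored by corrected splicing of the IVS2-705 intron in EGFP; series mostly up to about 46 µM; % of control where 0% means no effect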
How it was run: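 Splice-correction reporter: EGFP cDNA split by beta-globin intron 2 bearing the 705 mutation, stably in HeLa. Compound incubation 2 days, 37C; fluorescent objects 5-250 µm summed per well.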

[2] = qHTS Assay for Identification of Small Molecule Agonists for Thrombopoietin (TPO) Signaling Pathway (AID 917); also: % is scaled to controls: 0 for no effect and ±100 for the full control effect
How it was run: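 Stimulation at the TPO EC50 (26 pM final) was used to detect activators. Ba/F3 mouse cells bearing human TPO receptor and a luciferase reporter under the Glycoprotein IIb promoter were exposed to compounds for 24 hrs at 37 C.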

[3] = molecular target: Muscarinic acetylcholine receptor M1 (Rattus norvegicus) (UniProt P08482); experiment: qHTS Assay for Antagonists of Acetylcholine Muscarinic M1 Receptor: Kinetic Measurement of Intracellular Calcium Response (AID 943);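 also: Fluo-4 calcium signal as peak divided by basal fluorescence over 4 min; series mostly up to about 35 µM; nearly all actives have a fitted effect of over 75% in size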
Chain of Muscarinic acetylcholine receptor M1 (Rattus norvegicus) (P08482 whole entry, looked up): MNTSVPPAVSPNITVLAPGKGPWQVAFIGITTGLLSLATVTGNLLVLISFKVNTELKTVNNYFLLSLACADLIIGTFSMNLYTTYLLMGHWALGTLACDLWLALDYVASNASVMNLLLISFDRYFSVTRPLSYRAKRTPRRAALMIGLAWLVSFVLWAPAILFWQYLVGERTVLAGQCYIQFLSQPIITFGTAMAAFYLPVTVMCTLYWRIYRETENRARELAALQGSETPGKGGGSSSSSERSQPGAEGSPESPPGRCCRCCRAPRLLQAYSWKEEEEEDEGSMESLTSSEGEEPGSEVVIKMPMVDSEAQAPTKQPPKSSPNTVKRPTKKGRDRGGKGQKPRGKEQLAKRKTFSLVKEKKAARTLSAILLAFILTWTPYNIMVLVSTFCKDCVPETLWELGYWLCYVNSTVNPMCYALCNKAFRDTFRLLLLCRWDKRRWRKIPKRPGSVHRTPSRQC
How it was run: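 Read-out: peak over basal Fluo-4 fluorescence, kinetic at 1 Hz for 4 min after EC80 carbachol (100 nM final). Rat M1-CHO cells, dye loaded 1 h at 37C, compound added 10 min before agonist.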

[4] = molecular target: Muscarinic acetylcholine receptor M1 (Rattus norvegicus) (UniProt P08482); experiment: qHTS Assay for Antagonists of Acetylcholine Muscarinic M1 Receptor: Measurement of IP-One Response (AID 944); also: nearly all actives have a fitted effect of over 75% in size; also: potency is read from the fitted curve at half-maximal effect
How it was run: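 Read-out: HTRF competition between d2-IP1 and Eu-cryptate anti-IP1 antibody, emission 620 and 665 nm. Stimulus was carbachol, EC80 (200 nM), for 30 min in M1-CHO cells (rat receptor), after 10 min compound pre-treatment.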

[5] = molecular target: Pyruvate kinase (Leishmania mexicana) (UniProt Q27686); experiment: qHTS Validation Assay for Inhibitors of Leishmania Mexicana Pyruvate Kinase (AID 945);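 also: 0% = DMSO only neutral control wells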
Chain of Pyruvate kinase (Leishmania mexicana) (Q27686 2-499 E452W): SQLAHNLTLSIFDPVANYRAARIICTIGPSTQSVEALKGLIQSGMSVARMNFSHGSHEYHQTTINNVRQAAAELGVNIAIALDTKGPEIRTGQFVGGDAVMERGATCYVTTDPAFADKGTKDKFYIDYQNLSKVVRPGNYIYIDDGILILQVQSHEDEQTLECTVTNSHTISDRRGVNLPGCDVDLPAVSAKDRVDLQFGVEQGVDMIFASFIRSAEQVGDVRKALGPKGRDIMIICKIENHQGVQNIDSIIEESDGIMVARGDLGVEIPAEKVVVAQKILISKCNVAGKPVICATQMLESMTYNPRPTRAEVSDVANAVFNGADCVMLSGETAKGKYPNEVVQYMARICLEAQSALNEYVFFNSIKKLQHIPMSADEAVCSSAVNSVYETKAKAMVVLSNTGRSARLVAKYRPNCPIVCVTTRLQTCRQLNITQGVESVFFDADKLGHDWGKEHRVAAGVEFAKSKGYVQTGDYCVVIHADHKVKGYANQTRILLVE
How it was run: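 The enzyme is a highly purified E451W mutant of LmPYK used at 0.2 nM. It converts 0.5 mM PEP and 0.1 mM ADP over 1 h at room temperature; product ATP is quantified by luciferase luminescence relative to DMSO controls.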

[6] = molecular target: Pyruvate kinase PKM (Homo sapiens) (UniProt P14618); experiment: qHTS Assay for Activators of Human Muscle Pyruvate Kinase (AID 954; active = well fitted curve in the direction sought with a large enough effect, not every such curve was filed as active;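 also: 0% = uninhibited enzyme and -100% = no enzyme or full thiadiazolimine inhibition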)
Chain of Pyruvate kinase PKM (Homo sapiens) (P14618 whole entry, looked up): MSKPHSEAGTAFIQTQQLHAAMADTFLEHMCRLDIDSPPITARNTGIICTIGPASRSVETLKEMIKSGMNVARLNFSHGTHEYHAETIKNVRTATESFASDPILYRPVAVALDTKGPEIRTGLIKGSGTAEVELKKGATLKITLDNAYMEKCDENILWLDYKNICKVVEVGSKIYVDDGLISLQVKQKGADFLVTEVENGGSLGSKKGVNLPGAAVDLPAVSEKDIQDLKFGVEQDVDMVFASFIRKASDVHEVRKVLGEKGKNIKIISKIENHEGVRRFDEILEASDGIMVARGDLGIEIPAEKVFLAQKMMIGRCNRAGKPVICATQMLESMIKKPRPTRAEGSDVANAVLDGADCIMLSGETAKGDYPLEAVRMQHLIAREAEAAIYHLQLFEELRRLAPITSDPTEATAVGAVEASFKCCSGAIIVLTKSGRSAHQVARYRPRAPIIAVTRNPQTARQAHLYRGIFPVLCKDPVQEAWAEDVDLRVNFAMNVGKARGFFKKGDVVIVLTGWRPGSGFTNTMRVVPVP
How it was run: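 Screening used highly purified human pyruvate kinase M2 under submaximal activity, with PEP at its Km and ADP below Km. After an hour at room temperature, ATP was read by luciferase luminescence.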

[7] = Cell Viability - LYMP2-001 (AID 921);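 also: series mostly up to about 92 µM; 0% = DMSO only and full inhibition = tetraoctylammonium bromide control wells; nearly all actives have a fitted effect of over 70% in size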
How it was run: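 Human lymphoblastoid LYMP2-001 cells, 2500 per well, in complete medium, treated 24 h at 37 C. Viability from cellular ATP by CellTiter-Glo luminescence; AC50 from Hill-equation fits of qHTS concentration-response.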

[8] = MultiTox-Fluor Cytotoxicity Assay - LYMP1-001 - Dead Cells (AID 946);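 also: 0% = DMSO and 100% = tetraoctylammonium bromide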
How it was run: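 In this qHTS, 15 uM tetraoctylammonium bromide defined 100% and DMSO defined basal activity. Lymphoblastoid cells (LYMP1-001, 2500 per well) received compound for 16 hr at 37 C before a fluorogenic dead-cell substrate readout at 485/520 nm.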

[9] = Cell Viability - LYMP1-002 - Assay at 16 hr (AID 948);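 also: 0% = DMSO alone and full effect = 92 µM tetraoctylammonium bromide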
How it was run: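 LYMP1-002 human lymphoblastoid cells, 2500/well, were treated with compounds for 16 hr at 37 C in complete medium. Viability was read as intracellular ATP by CellTiter-Glo luminescence, and AC50 was derived from a Hill fit to concentration-response data.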

[10] = MultiTox-Fluor Cytotoxicity Assay - LYMP1-002 - Live Cells (AID 955);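 also: cells exposed to compound for 16 hours; % is scaled to controls: 0 for no effect and ±100 for the full control effect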
How it was run: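 LYMP1-002 lymphoblastoid cells; 2500 cells/well; 16 hr compound exposure, 37 C; MultiTox-Fluor reagent 60 min RT; live-cell fluorescence Ex/Em=405/510; qHTS concentration-response, Hill-equation AC50; tetraoctylammonium bromide positive control.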

[11] = MultiTox-Fluor Cytotoxicity Assay - LYMP1-002 - Dead Cells (AID 960);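 also: cells exposed to compound for 16 h at 37 °C; 0% = DMSO and 100% = tetraoctylammonium bromide; nearly all actives have a fitted effect of over 60% in size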
How it was run: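 Readout: fluorescence at 485/520 from cell-impermeant bis-AAF-R110 cleaved by proteases leaking from damaged cells. LYMP1-002 lymphoblastoid line, 16 hr compound treatment at 37 C, concentration-response in qHTS format; Hill-equation AC50 values.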

[12] = MultiTox-Fluor Cytotoxicity Assay - LYMP1-003 - Live Cells (AID 962);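 also: cells exposed to compound for 16 hours at 37 °C; 0% = DMSO only and full loss = 92 µM tetraoctylammonium bromide; cytotoxic hits lower the live-cell protease signal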
How it was run: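 Readout: live-cell fluorescence (Ex/Em=405/510) from GF-AFC cleavage after 60 min MultiTox-Fluor reagent at room temperature. Lymphoblastoid LYMP1-003 cells, 16 hr compound treatment, 37 C. Concentration-response fitted to standard Hill equation for AC50.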

[13] = Cell Viability - LYMP1-003 - Assay at 24 hr (AID 963);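 also: plate controls were DMSO only for no effect and tetraoctylammonium bromide positive control for full effect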
How it was run: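 CellTiter-Glo luminescence (intracellular ATP) read after 24 hr, 37 C compound exposure of 2500 LYMP1-003 human lymphoblastoid cells/well in complete medium; qHTS concentration series; AC50 via standard Hill equation.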

[14] = qHTS Assay for Identification of Small Molecule Agonists for Hypoxia Response Element Signaling Pathway (AID 914; active = well fitted activation curve with a large enough effect in the signal ratio, with a control signal flat, not every such curve was filed as active; the % refers to the signal ratio; also: potency is read from the fitted curve at half-maximal effect; as to activation: % of control where 0% means no effect); conditions: ME-180 (cervical carcinoma) HRE-bla reporter, beta-lactamase ratio, CoCl2, 17 h; activation: active compounds read high
How it was run: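 Cells were plated overnight, pin-dosed with compound in a titration series, co-stimulated with EC50 CoCl2 and incubated 17 hours at 37 degrees Celsius. CCF4 substrate was then loaded, and AC50 values came from the 460nm/530nm ratio.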

[15] = MultiTox-Fluor Cytotoxicity Assay - LYMP1-001 - Live Cells (AID 947);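 also: 0% = DMSO only and full inhibition = tetraoctylammonium bromide control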
[16] = MultiTox-Fluor Cytotoxicity Assay - LYMP1-003 - Dead Cells (AID 961);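 also: cells exposed to compound for 16 h at 37 °C; nearly all actives have a fitted effect of over 70% in size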; also: potency is read from the fitted curve at half-maximal effect
How it was run: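 Acute toxicity is scored as increased dead-cell protease activity in human lymphoblastoid LYMP1-003 cells after 16 h compound exposure in complete culture medium. Activity is normalized to DMSO basal and 15 uM tetraoctylammonium bromide as full response.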

[17] = Cell Viability - LYMP1-003 - Assay at 40 hr (AID 964); also: series mostly up to about 92 µM; % is scaled to controls: 0 for no effect and ±100 for the full control effect; nearly all actives have a fitted effect of over 60% in size
How it was run: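 LYMP1-003 lymphoblastoid cells, 2500/well; 5 hr preincubation, 40 hr compound exposure, 37 C; CellTiter-Glo 30 min RT; luminescence; Hill-fit AC50. Positive control tetraoctylammonium bromide.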

[18] = Cell Viability - LYMP2-003 (AID 965);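 also: cells exposed to compounds for 24 h before reading; 0% = DMSO only and full effect = 92 µM tetraoctylammonium bromide; nearly all actives have a fitted effect of over 50% in size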
How it was run: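 Human lymphoblastoid LYMP2-003 cells, 2500/well, exposed to compounds for 24 h at 37 C in complete medium. Viability read as intracellular ATP by CellTiter-Glo luminescence; AC50 from Hill-equation fits of qHTS concentration-response data.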

[19] = Cell Viability - LYMP2-004 (AID 966);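 also: plate controls were DMSO only for no effect and tetraoctylammonium bromide control for full effect; nearly all actives have a fitted effect of over 65% in size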
How it was run: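 Luminescent ATP read-out (CellTiter-Glo, 30 min RT) after 24 hr compound exposure at 37 C; 2500 lymphoblastoid cells/well, complete medium. Decrease in ATP = cytotoxicity; AC50 from standard Hill model.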

[20] = qHTS Assay for Identification of Small Molecule Antagonists for Thrombopoietin (TPO) Signaling Pathway (AID 918); conditions: TPO-dependent cell signaling reporter, antagonist mode; also: potency is read from the fitted curve at half-maximal effect; nearly all actives have a fitted effect of over 60% in size
How it was run: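 Luminescence read-out: GPIIb-promoter luciferase in Ba/F3 cells carrying human TPO receptor. Compounds added with 26 pM TPO (EC50), 24 hrs, 37 C, 5% CO2; cells deprived of IL-3 overnight beforehand. Inhibition of signal scored.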

CN(C)CCOC(=O)C(c1ccccc1)C1(O)CCCC1 (stereo unspecified)
inactive: outcome [1]

COc1ccc(CN(CCN(C)C)c2ncccn2)cc1
inactive: outcome [1]

CN=C(N)NCCC[C@H](N)C(=O)O
inactive: outcome [2] | outcome [3] | Potency [4] | outcome [5] | outcome [6]

Oc1ccc(Cl)cc1Cc1cc(Cl)ccc1O
inactive: outcome [7] | outcome [8] | outcome [9] | outcome [10] | outcome [11] | outcome [12] | outcome [13]

CCc1cc(Cl)c(OC)c(C(=O)NC[C@@H]2CCCN2CC)c1O
active: Potency [14] 10 µM

C/C=C/c1ccc(O)c(OC)c1
inactive: outcome [7] | outcome [8] | outcome [15] | outcome [9] | outcome [10] | outcome [11] | Potency [16] | outcome [12] | outcome [13] | outcome [17] | outcome [18] | outcome [19]

CCOc1ccccc1C(N)=O
inactive: outcome [7] | outcome [8] | outcome [15] | outcome [9] | outcome [10] | outcome [11] | Potency [16] | outcome [12] | outcome [13] | outcome [17] | outcome [18] | outcome [19]

CCCCCCCCNC(C)C(O)c1ccc(SC(C)C)cc1 (stereo unspecified)
inactive: activation [14] 0.942%

O=C(O)CCNC(=O)c1ccccc1
inactive: outcome [1]

COc1ccc(C(=O)c2ccccc2)c(O)c1
inactive: outcome [7] | outcome [1] | outcome [8] | outcome [15] | outcome [9] | outcome [10] | outcome [11] | Potency [16] | outcome [12] | outcome [13] | outcome [17] | outcome [18] | outcome [19]

NC(N)=NCc1cccc(I)c1
inactive: outcome [3] | Potency [4] | outcome [5] | outcome [6]

COc1cc([C@H]2Oc3cc([C@H]4Oc5cc(O)cc(O)c5C(=O)[C@@H]4O)ccc3O[C@@H]2CO)ccc1O
inactive: outcome [7] | outcome [8] | outcome [15] | outcome [9] | outcome [10] | outcome [11] | Potency [16] | outcome [12] | outcome [13] | outcome [17] | outcome [18] | outcome [19]

CCCN(CCC)S(=O)(=O)c1ccc(C(=O)O)cc1
inactive: outcome [7] | outcome [1] | outcome [8] | outcome [15] | outcome [9] | outcome [10] | outcome [11] | Potency [16] | outcome [12] | outcome [13] | outcome [17] | outcome [18] | outcome [19]

CC(C)(C)NC[C@H](O)COc1nsnc1N1CCOCC1
inactive: outcome [2] | Potency [4] | outcome [5] | outcome [6]

COc1ccc(C(=O)c2ccccc2O)c(O)c1
active: Potency [14] 5.01 µM

COc1cc(NS(=O)(=O)c2ccc(N)cc2)ncn1
inactive: outcome [1]

CN(C)C(=O)Nc1ccc(Cl)c(Cl)c1
inactive: outcome [1]

CN(C)CCOC(c1ccc(Cl)cc1)c1ccccn1 (stereo unspecified)
inactive: outcome [1]

CCCCC(CC)COC(=O)c1ccc(N(C)C)cc1 (stereo unspecified)
inactive: outcome [7] | outcome [8] | outcome [15] | outcome [9] | outcome [10] | Potency [16] | outcome [12] | outcome [13] | outcome [17] | outcome [18] | outcome [19]

C=C[C@H]1CN2CC[C@H]1C[C@@H]2[C@@H](O)c1ccnc2ccc(OC)cc12
inactive: outcome [7] | outcome [8] | outcome [15] | outcome [9] | outcome [10] | Potency [16] | outcome [12] | outcome [13] | outcome [17] | outcome [18] | outcome [19]

CC[N+](C)(CC)CCOC(=O)C(O)(c1ccccc1)C1CCCCC1 (stereo unspecified)
inactive: activation [14] 1.14%

CN1CCC[C@@H]1CCO[C@](C)(c1ccccc1)c1ccc(Cl)cc1
active: Potency [20] 10 µM
inactive: outcome [5] | outcome [6]

NCCNc1cccc2ccccc12
inactive: outcome [8] | outcome [15] | outcome [9] | outcome [10] | outcome [11] | Potency [16] | outcome [12] | outcome [13] | outcome [17] | outcome [18] | outcome [19]

CN(C)CCC[C@@]1(c2ccc(F)cc2)OCc2cc(C#N)ccc21
active: Potency [4] 10 µM
inactive: outcome [2] | outcome [1] | outcome [5] | outcome [6]

Oc1c(Cl)cc(Cl)c(Cl)c1Cc1c(O)c(Cl)cc(Cl)c1Cl
active: Potency [16] 50.1 µM
inactive: outcome [9] | outcome [13]

NC(=O)c1ccccc1O
inactive: outcome [7] | outcome [8] | outcome [15] | outcome [9] | outcome [10] | outcome [11] | Potency [16] | outcome [12] | outcome [13] | outcome [17] | outcome [18] | outcome [19]

O=C(O)c1ccc(S(=O)(=O)N(Cl)Cl)cc1
inactive: outcome [7] | outcome [1] | outcome [8] | outcome [15] | outcome [9] | outcome [10] | outcome [11] | Potency [16] | outcome [12] | outcome [13] | outcome [17] | outcome [18] | outcome [19]

NS(=O)(=O)Cc1noc2ccccc12
inactive: outcome [2] | outcome [3] | Potency [4] | outcome [5] | outcome [6]

OC[C@H]1O[C@@H]2O[C@H]3[C@H](O)[C@@H](O)[C@@H](O[C@H]4[C@H](O)[C@@H](O)[C@@H](O[C@H]5[C@H](O)[C@@H](O)[C@@H](O[C@H]6[C@H](O)[C@@H](O)[C@@H](O[C@H]7[C@H](O)[C@@H](O)[C@@H](O[C@H]8[C@H](O)[C@@H](O)[C@@H](O[C@H]1[C@H](O)[C@H]2O)O[C@@H]8CO)O[C@@H]7CO)O[C@@H]6CO)O[C@@H]5CO)O[C@@H]4CO)O[C@@H]3CO
inactive: outcome [7] | outcome [8] | outcome [15] | outcome [9] | outcome [10] | outcome [11] | Potency [16] | outcome [12] | outcome [13] | outcome [17] | outcome [18] | outcome [19]

CC(=O)NO
inactive: outcome [1]

O=C(O)CCC(=O)Nc1ccc(S(=O)(=O)Nc2nccs2)cc1
inactive: outcome [1]

CCN(CC)CCNc1ccc(CO)c2sc3ccccc3c(=O)c12
inactive: outcome [1]

CCOc1ccc(NC(C)=O)cc1
inactive: activation [14] 2% | outcome [7] | outcome [8] | outcome [15] | outcome [9] | outcome [10] | outcome [11] | Potency [16] | outcome [12] | outcome [13] | outcome [17] | outcome [18] | outcome [19]

COc1ccc(C(Cl)=C(c2ccc(OC)cc2)c2ccc(OC)cc2)cc1
inactive: outcome [7] | outcome [1] | outcome [8] | outcome [15] | outcome [9] | outcome [10] | outcome [11] | Potency [16] | outcome [12] | outcome [13] | outcome [18] | outcome [19]
